From PubChem BioAssay AID1671190 (National Center for Advancing Translational Sciences (NCATS), 2021)
Among all 580,000 compounds or so, about 6,100 (1.1%) were called active. Where a call stands in place of a potency, no number is given. About 15% were inconclusive and are not listed. Calls come from the whole dose curve; as a rule, active = well fitted inhibition curve with a large enough effect; inconclusive = small, poorly fitted or top-dose-only effect, or another doubt; inactive = no such curve, though single readings can be large or run the other way. Only a selection was taken, and actives are over-represented in it overall.

What follows are compounds tested against Polyunsaturated fatty acid lipoxygenase ALOX12 (Homo sapiens) (UniProt P18054) (assay: Primary qHTS assay for inhibitors of human arachidonate 12S-lipoxygenase (ALOX12): Round 2). Conditions: purified 12hLO, xylenol orange hydroperoxide absorbance; series mostly up to 108 µM.
Sequence of Polyunsaturated fatty acid lipoxygenase ALOX12 (Homo sapiens) (P18054 whole entry, looked up): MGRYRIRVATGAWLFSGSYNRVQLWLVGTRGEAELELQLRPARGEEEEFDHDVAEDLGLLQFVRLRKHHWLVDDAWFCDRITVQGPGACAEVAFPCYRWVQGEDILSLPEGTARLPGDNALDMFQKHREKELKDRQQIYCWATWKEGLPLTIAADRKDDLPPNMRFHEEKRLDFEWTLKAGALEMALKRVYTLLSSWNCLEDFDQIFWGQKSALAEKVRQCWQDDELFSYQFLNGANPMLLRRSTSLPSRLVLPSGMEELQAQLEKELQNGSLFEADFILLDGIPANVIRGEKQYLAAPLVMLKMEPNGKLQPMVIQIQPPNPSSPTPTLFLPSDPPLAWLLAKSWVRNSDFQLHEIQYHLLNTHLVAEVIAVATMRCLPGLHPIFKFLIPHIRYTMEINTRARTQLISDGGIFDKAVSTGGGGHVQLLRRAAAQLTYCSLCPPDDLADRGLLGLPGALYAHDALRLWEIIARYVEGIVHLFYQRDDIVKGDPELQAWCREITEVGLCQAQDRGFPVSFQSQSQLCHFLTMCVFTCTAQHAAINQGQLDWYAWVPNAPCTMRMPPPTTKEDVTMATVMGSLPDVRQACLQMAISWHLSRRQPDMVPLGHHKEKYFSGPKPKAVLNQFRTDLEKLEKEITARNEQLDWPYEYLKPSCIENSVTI
In short: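 Purified human 12hLO at 150 nM in 25 mM Hepes, 0.01% Triton X-100, pH 7.0, preincubated 15 min at room temperature with compound. Reaction started with 40 uM arachidonic acid, 30 min at room temperature. Hydroperoxide measured by Fe-xylenol orange, 573/405 nm absorbance ratio.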
Potency is the fitted concentration of half-maximal effect.

| Structure (SMILES) | Potency |
| --- | --- |
| CCOC(=O)C1=C(NC(=S)NC(=O)c2ccccc2)c2ccccc2CC1(C)C | 22.4 µM (active) |
| Cc1cccc(-c2nc(SCc3ccc(Br)cc3)n3[nH]c(=O)cc3n2)c1 | inactive |
| COc1ccc(N2CCN(c3nc(-c4ccccc4F)nc4ccccc34)CC2)cc1 | inactive |
| O=C(c1cc(-c2cccs2)on1)N1CCCC1c1ccccc1F (stereo not given) | inactive |
| N#CC1(Nc2ccc3c4c(cccc24)CC3)CCCCC1 | 31.6 µM (active) |
| CN1CCN(C(=O)c2cccc(C(F)(F)F)c2)CC1 | inactive |
| COc1ccc(CCc2nnc(NS(=O)(=O)Cc3ccccc3)s2)cc1 | inactive |
| Cc1ccc(CN(CC(=O)NCC2CCCO2)C2CC2)cc1 (stereo not given) | inactive |
| CCOC(=O)c1cn[nH]c1S(=O)(=O)N1CCCC(C)C1 (stereo not given) | 11.2 µM (active) |
| CC(=O)NC(C(=O)NC(C)c1cccc(Cl)c1)C(C)C (stereo not given) | inactive |
| Cc1ccccc1NC(=O)c1cc2cc([N+](=O)[O-])ccc2oc1=O | inactive |
| CCCN(C1CCS(=O)(=O)C1)S(=O)(=O)c1ccc(OC)cc1 (stereo not given) | inactive |
| Cc1cc(C)c(-c2csc(NC(=O)Cn3ncc4ccccc4c3=O)n2)c(C)c1 | inactive |
| O=C(c1ccc2c(c1)OCO2)N1CCC2(CC1)NC(=O)N(c1ccccc1)N2 | 5.01 µM (active) |
| O=C1C(Cl)=C(Oc2ccccc2)C(=O)c2ccccc21 | 11.2 µM (active) |
| Cc1cc(Cl)ccc1NC(=S)NCCCN1CCCC1=O | inactive |
| CCCn1nc(C(=O)Nc2nc(-c3ccc(NC(C)=O)cc3)cs2)c2ccccc2c1=O | inactive |
| CC(C)c1ccc(/C=C(/C#N)c2nc3ccccc3[nH]2)cc1 | inactive |
| O=C(OCc1cc(Cl)c2c(c1)OCCCO2)C12CC3CC(CC(Cl)(C3)C1)C2 | inactive |
| CCCn1c(SCC(=O)N2CCc3ccccc32)nnc1-c1ccncc1 | inactive |
| COC(=O)C1=C(C)N=C2SC=C(CC(=O)NCc3ccccc3F)N2C1c1ccccc1Cl (stereo not given) | inactive |
| C=CCOc1cccc(C2NC(=O)c3ccccc3O2)c1 (stereo not given) | inactive |
| COc1ccc(N2C(=O)CC(Nc3ccc(F)cc3)C2=O)c([N+](=O)[O-])c1 (stereo not given) | inactive |
| COc1ccc2[nH]cc(CCNC(=O)CNc3nc(Cl)nc4nc[nH]c34)c2c1 | inactive |
| CC(C)CCC(=O)Nc1cc(S(=O)(=O)N2CCOCC2)ccc1N1CCCC1 | inactive |
| O=C(Nc1cnc(-c2cccc(Cl)c2)nc1)c1ccc(F)cc1 | inactive |
| Cc1ccc(C(=O)c2ccc(N3CCN(C)CC3)c([N+](=O)[O-])c2)cc1 | inactive |

| Structure (SMILES) | Potency |
| --- | --- |
| N#Cc1ccc(C(C(=O)NCc2ccccc2)n2c(=O)c(-c3ccco3)nc3ccccc32)cc1 (stereo not given) | 17.8 µM (active) |
| CCN(c1ccc(NC(=O)c2cnc3ccccc3n2)cc1)C(C)C | inactive |
| CCCCC(CC(C)O)c1n[nH]c(=S)n1-c1ccccc1 (stereo not given) | inactive |
| Cc1ccc(C(NC(=O)Cc2cccs2)C(=O)Nc2ccc3c(c2)OCO3)cc1 (stereo not given) | inactive |
| CCN(CC(=O)NC(=O)NCC(C)C)C1CC1 | inactive |
| CC(C)(CNC(=O)c1ccccc1)CNC(=O)c1ccccc1 | inactive |
| COc1ccc(/C(O)=C2/C(=O)C(=O)N(CC3CCCO3)C2c2ccc(OC)c(OC)c2)cc1 (stereo not given) | 17.8 µM (active) |
| Cc1ccnc(-c2cccc([N+](=O)[O-])c2)[n+]1[O-] | inactive |
| O=C(COC(=O)Cc1ccc(F)cc1)Nc1cc(S(=O)(=O)N2CCOCC2)ccc1N1CCCC1 | inactive |
| Cc1ccccc1N1CCN(S(=O)(=O)c2ccc3ccccc3c2)CC1 | inactive |
| OC1CC([C@@H](Cc2ccccn2)NC2CCC3(CCNCC3)CC2)C1 (stereo not given in full) | inactive |
| CC(C)c1noc(-c2cn(C3CCN(C(=O)COc4ccc(F)cc4)CC3)nn2)n1 | inactive |
| CCCn1nc(C(=O)Nc2ccc(OC)c(S(=O)(=O)N(C)C)c2)c2ccccc2c1=O | inactive |
| CCc1ccc(N2CC(O)=C(c3nc4ccccc4c(=O)[nH]3)C2=N)cc1 | inactive |
| O=C(N[C@H](Cc1ccccc1)C(=O)N1CCCN(Cc2cccs2)CC1)[C@H]1O[C@@H](n2ccc(=O)[nH]c2=O)[C@H](O)[C@@H]1O | inactive |
| NC(=O)[C@@H](Cc1ccccc1)NC(=O)C1=C[C@@H](NS(=O)(=O)c2cccc(C(F)(F)F)c2)[C@@H](O)[C@H](O)C1 | inactive |
| Cc1cc2nc(/C(C#N)=C\c3ccc(OCc4ccc(F)cc4)cc3)[nH]c2cc1C | inactive |
| Cc1[nH]c2ccccc2c1CC(=O)NCc1ccc(CN2CCCC2)cc1 | inactive |
| CCCCCCn1c(NC)nc2c1c(=O)[nH]c(=O)n2C | inactive |
| Cc1nc(N2CCN(CC(=O)N3CCCC3)CC2)c(C#N)c2c1COC(C)(C)C2 | inactive |
| Cc1ccc(-c2csc(N(Cc3ccco3)C(=O)c3cccs3)n2)cc1 | inactive |
| Fc1ccc(/C=N/N=C/c2ccc(F)cc2F)c(F)c1 | inactive |
| COCCNC(=O)COc1ccc2c(C)cc(=O)oc2c1 | inactive |
| CCCCCOc1ccc2c(C)c(CCC(C)C)c(=O)oc2c1 | inactive |
| O=C1c2ccccc2C(=O)N1CCCCCCN1C(=O)c2ccccc2C1=O | 35.5 µM (active) |
| COCCN1C(=O)[C@@H]2C[C@@H](CN2C(=O)Nc2ccccc2)Oc2ccccc21 | inactive |
| O=C(NC(=S)Nc1ccc(S(=O)(=O)Nc2ncccn2)cc1)c1cccc(Br)c1 | 20 µM (active) |

| Structure (SMILES) | Potency |
| --- | --- |
| Cc1cc(C(C)(C)C)ccc1OC(=O)c1ccc(C#N)cc1 | inactive |
| CCCNC(=O)c1ccc(NC(=O)CCc2ccccc2)cc1 | inactive |
| Cc1ccsc1C1C(C#N)=C(N)OC2=C1C(=O)CC(C)(C)C2 (stereo not given) | inactive |
| Cc1nnc(SCC(=O)Nc2sc3c(c2C#N)CCCC3)n1CC(C)C | inactive |
| Cc1cccc(NC(=S)N2CCC(O)CC2)c1C | inactive |
| COc1cc(CNCCSc2nnnn2C)ccc1OCc1ccc(Cl)cc1Cl | 39.8 µM (active) |
| CCOc1ccc(OCC)c(NS(=O)(=O)c2ccc3[nH]c(=O)ccc3c2)c1 | inactive |
| CCCn1nc(C(=O)N(CCOC)Cc2cccs2)c2ccccc2c1=O | inactive |
| CCNC(=O)O[C@@H]1CO[C@H]2[C@@H]1OC[C@@H]2NC(=S)Nc1cccc2ccccc12 | 56.2 µM (active) |
| N#CC(C#N)=Cc1ccc(-c2cccc(C(=O)O)c2)o1 | inactive |
| CCCOc1c(OC)cccc1C1CC(=O)Nc2c1c(C)nn2-c1ccc(OC)nn1 (stereo not given) | inactive |
| CNC(=O)[C@@H](Cc1ccccc1)N1CCC[C@H]1C(=O)N1CCC1 | 22.4 µM (active) |
| COc1cccc(NC(=O)C2(C#N)CCCC2)c1 | inactive |
| C#CCOC(=O)c1cccc(C(=O)O)c1 | inactive |
| Cc1ccc(S(=O)(=O)/N=C2\C=C(NS(=O)(=O)c3ccc(C)cc3)C(=O)c3ccccc32)cc1 | 15.8 µM (active) |
| CCOC(=O)C1=C(C)NC(=O)NC1c1ccc(C(=O)OC)cc1 (stereo not given) | inactive |
| CSCC(NS(=O)(=O)c1ccc(C)cc1)C(=O)O (stereo not given) | inactive |
| CCCCc1noc(CSc2cc(C(N)=O)c3ccccc3n2)n1 | inactive |
| CCn1nc(C(=O)Nc2ccccc2Oc2ccccc2)c2ccccc2c1=O | inactive |
| Clc1ccc2oc([C@H]3CCN(Cc4ccccc4)C3)nc2c1 | inactive |
| O=C(Nc1ccc2c(c1)CCC2)c1cc2c(s1)CN(C1CC1)C2 | inactive |
| Cc1ccc(C(=O)N2CCC(c3n[nH]c(=O)n3Cc3ccc(F)cc3)CC2)cc1 | inactive |
| CC(C)OCC(=O)N1CCN(c2nc(-c3ccccc3)nc3c2CCC3)CC1 | inactive |
| CN(CC(=O)Nc1ccc2c(c1)OC1(CCCCC1)O2)Cc1cccs1 | inactive |
| Cc1ccc(NS(=O)(=O)c2cccc(C(=O)N(C)C(C)c3nc4ccccc4s3)c2)cc1 (stereo not given) | inactive |
| COc1ccc(OC)c(/C=C/C(=O)Oc2ccccc2Cl)c1 | inactive |
| Cc1ccc(C(=O)N2CCC3(CC2)NC(=O)N(Cc2ccc(F)cc2)C3=O)cc1 | inactive |

| Structure (SMILES) | Potency |
| --- | --- |
| CO[C@H]1C(=O)N(C(C)C)[C@H]1C1CCN(C(=O)Nc2ccc(C)c(C)c2)CC1 | inactive |
| CCC1CCCCN1C(=O)Cn1c(=O)n(CCCCCC(=O)NCc2ccccc2)c(=O)c2sccc21 (stereo not given) | inactive |
| Cc1cc(O)c(NC(=O)c2ccc(C)c([N+](=O)[O-])c2)cc1C | inactive |
| COc1ccc(/C=C/C2=CC(C)(C)NC(=S)N2)c(OC)c1 | 39.8 µM (active) |
| COc1ccccc1C(=O)N1CCc2c(nc3cc(-c4ccccc4Cl)[nH]n3c2=O)C1 | inactive |
| O=C(Nc1ccc(S(=O)(=O)Nc2ncccn2)cc1)c1cncc(Br)c1 | inactive |
| Fc1ccccc1N1CCN(c2nc(-c3cccnc3)nc3ccccc23)CC1 | inactive |
| O=[N+]([O-])c1ccccc1N/N=C1\CCc2ccccc21 | inactive |
| Cc1[nH]c2ccccc2c1C(=O)CSc1nnc(CC(C)c2ccccc2)o1 (stereo not given) | inactive |
| Cc1ccc(S(=O)(=O)NC(C)c2cccs2)cc1 (stereo not given) | inactive |
| Cc1nn2c(c1-c1ccccc1C(C)C)N(C(=O)c1cccc(C#N)c1)CCC2 | inactive |
| Cc1ccc(NC2(C#N)C(=O)Nc3ccccc32)cc1 (stereo not given) | inactive |
| O=C(COC(=O)c1cnccn1)Nc1ccc(Cl)cc1C(F)(F)F | 10 µM (active) |
| COc1ccc(C2=CC(c3ccccc3Cl)n3nc(-c4ccc(Cl)cc4)nc3N2)cc1 (stereo not given) | 5.01 µM (active) |
| CCOC(=O)c1c(NC(=O)c2c(-c3ccccc3)noc2C)sc2c1CCC2 | inactive |
| COc1ccc2c(c1)CCc1c-2n[nH]c1C(=O)N1CCC(c2noc(COc3ccc(C)cc3)n2)CC1 | inactive |
| COCCNc1cc(-c2c(C)noc2C)ncn1 | 39.8 µM (active) |
| S=C(NN=Cc1ccccn1)Nc1ccccn1 | 39.8 µM (active) |
| O=C(Cc1ccc(F)cc1)N1CCC2(CC1)NC(=O)N(c1ccccc1)N2 | 5.01 µM (active) |
| Cc1ccc2nc(N3C(=O)C(O)=C(C(=O)c4ccco4)C3c3cccc(O)c3)sc2c1 (stereo not given) | 25.1 µM (active) |
| CCc1cccc(NC(=O)CC(C)C)c1 | inactive |
| O=C(CNc1ccccc1)NNC(=O)c1cc(-c2ccccc2)nn1-c1ccccc1 | inactive |
| O=c1cc(-c2cccnc2)nc2n(Cc3cccc(F)c3)c3ccccc3n12 | inactive |
| O=c1cc2nc(-c3ccccc3)nc(SCCOc3ccc(Cl)cc3)n2[nH]1 | inactive |
